Laboratory results reported in ChEMBL document CHEMBL3988442, “University of Dundee, Small-Polar-MMV Screening Library” (2021).
The campaign covered roughly 69,000 compounds. About 420 (0.61%) showed an effect of 50% or more. The list comes from a sample in which strong results are over-represented; it also holds similar structures and randomly drawn compounds.

Target: T1, Histidine--tRNA ligase (Leishmania infantum) (UniProt A4I591)
T1 sequence (whole entry): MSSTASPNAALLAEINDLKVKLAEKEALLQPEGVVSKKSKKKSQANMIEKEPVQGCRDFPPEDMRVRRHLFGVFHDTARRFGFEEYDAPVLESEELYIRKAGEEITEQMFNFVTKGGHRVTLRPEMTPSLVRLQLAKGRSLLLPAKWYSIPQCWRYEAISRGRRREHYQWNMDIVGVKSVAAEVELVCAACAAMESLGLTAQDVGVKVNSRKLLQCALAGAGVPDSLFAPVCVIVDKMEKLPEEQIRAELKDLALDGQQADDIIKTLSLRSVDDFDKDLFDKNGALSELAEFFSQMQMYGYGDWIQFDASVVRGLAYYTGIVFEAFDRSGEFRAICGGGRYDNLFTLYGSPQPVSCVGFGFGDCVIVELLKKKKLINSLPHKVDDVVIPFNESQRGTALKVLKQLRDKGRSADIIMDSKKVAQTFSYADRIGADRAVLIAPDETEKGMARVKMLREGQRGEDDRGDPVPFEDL
Experiment: Leishmania infantum Histidine tRNA synthetase (LdHisRS)
Assay type: functional
Set-up: scale not given: in the data most compounds retested in dose-response had high values
Conditions: 30 µM

Row | SMILES | Percent Effect [%]
1 | CCCc1ccc(S(=O)(=O)Nc2ccc(=O)n(C)c2)cc1 | 29.1
2 | CC(O)CNC(=O)NCc1ccc(N2CCNC(=O)C2)cc1 (configuration not stated) | 49.3
3 | CCOc1cc(N2CCN(C(=O)c3ccc(OC)cc3)CC2)nc(C)n1 | 5.98
4 | O=C1NCC(C(=O)Nc2ccc(=O)n(Cc3ccccc3Cl)c2)N1 (configuration not stated) | 92.8
5 | CC(=O)N1CC[C@H]2OCC[C@@]2(C(=O)NCc2ccco2)C1 | 13.2
6 | COCCN1CCO[C@@H]2CN(C(=O)COc3ccc(C)cc3)C[C@@H]2C1 | 10.3
7 | c1csc(N2CCCN(c3ncnc4sccc34)CC2)n1 | 22.4
8 | Cn1ccc2c(-c3cc(N4CCOCC4)ncn3)ccnc21 | 9.52
9 | O=C1[C@H]2CN(CC3CC3)C[C@H]2CN1Cc1cccc(F)c1 | -1.5
10 | CCOC(=O)c1n[nH]cc1-c1cncn1CCCn1nc(C)cc1C | 13.1
11 | CCn1nc(C)c(CN(CCOC)C(=O)c2cnc(C)nc2O)c1C | 20
12 | O=C1C[C@H]2CC[C@@H](CN1)N2C(=O)CCc1ccccc1 | 8.39
13 | O=C1[C@@H]2C[C@H](O)CCN2C(=O)CN1CCSc1ccccn1 | 17.6
14 | O=C(NCc1cccc(F)c1)Nc1ccn(CCN2CCOCC2)n1 | 11.2
15 | Cc1ccc(C)n1-c1ccc(C(=O)NCCNc2ncccn2)cc1 | 53
16 | Cc1cc(CNc2ccc3nc(C4CC4)sc3c2)no1 | 27.6
17 | CN1CCCCC1c1cncc(N2CCC(O)CC2)n1 (configuration not stated) | 14.5
18 | CC(C)c1cc(N2CCC(C(C)N3CCCC3)CC2)n2nccc2n1 (configuration not stated) | 69.4
19 | NC[C@H]1CC[C@H](C(NC(=O)C2CC2)c2ccccn2)CC1 (some centres not stated) | 18.8
20 | COCC(=O)N1CC[C@H]2C[C@@H](c3nnc(C4CC4)o3)O[C@@H]2C1 | 18.9
21 | COc1ccccc1-c1ccccc1CC1(C(=O)O)CCNCC1 | 2.84
22 | Cc1cc(NC(=O)CN2CCc3nn(C)c(=O)cc3C2)on1 | 56.7
23 | O=C([C@H]1C[C@H]2OCC[C@H]2N(CCc2ccccc2)C1)N1CCCCO1 | 9.02
24 | Cc1ccc([C@@]2(O)CC[C@@H]3CN(S(=O)(=O)c4cn(C)nc4C)C[C@@H]32)cc1 | -15.8

Row | SMILES | Percent Effect [%]
25 | COc1ncc(NS(=O)(=O)c2ccc(F)cc2F)cn1 | 12.8
26 | COc1ccc(C2CC(=O)Nc3nc(N4CCOCC4)sc32)c(OC)c1 (configuration not stated) | 115
27 | c1ccc2sc(N3CCCN(c4ncnc5c4CCNC5)CC3)nc2c1 | 57.1
28 | CN(C)CCn1c(=O)oc2ccc(NC(=O)C3CCCO3)cc21 (configuration not stated) | 53.4
29 | COc1cncc(-n2nc(C)c(CC(C)=O)c2C)c1 | 34.2
30 | CC(C)n1nc2c(cc1=O)CN(CC1CCCCO1)CC2 (configuration not stated) | 35.6
31 | Cc1oncc1C(=O)N[C@@H]1CN(Cc2ccco2)C[C@@H]2CCCO[C@@H]21 | 4.54
32 | O=C(Nc1cccnc1)C1=Cc2ccccc2OC1 | 25
33 | Cc1nnc(NC(=O)NCc2ccoc2)s1 | 7.69
34 | CCc1oc(C(=O)N2CC[C@H]3CC[C@@H](C2)N3)cc1CN(CC)CC | 12.6
35 | CCS(=O)(=O)c1cccc(C(=O)Nc2cccc3c2C(=O)N(C)C3=O)c1 | 21.5
36 | COCC(=O)N1CC[C@@H]2CN(Cc3cccc(Cl)c3)S(=O)(=O)[C@@H]2CC1 | 3.77
37 | Cc1ccc(C(=O)N2C[C@@H]3COC[C@]3(COc3cccnc3)C2)cn1 | 7.52
38 | Cn1nc2c(cc1=O)CN(Cc1nc(-c3ccoc3)no1)CC2 | 16
39 | CCn1nc2c(cc1=O)CN(c1ncnc3sccc13)CC2 | 102
40 | Cc1nc(CN2CC[C@H]3[C@H]2CCN3c2nncs2)cs1 | 17.5
41 | CC(C)CCC(=O)Nc1ccc2oc(=O)n(CCN(C)C)c2c1 | 27.7
42 | COc1cc(CN2CCN(c3cccc(OC)c3)C(=O)C2)cc(OC)c1 | 18.3
43 | CCO[C@H]1CN(CC2CCOCC2)[C@@H]2CCCO[C@H]12 | 7.92
44 | O=C1CO[C@H]2CN(Cc3ccc(F)c(F)c3)C[C@H]2N1 | 1.35
45 | CCCOCC1CCN(C(=O)Cn2cccc(OC)c2=O)C1 (configuration not stated) | 97.4
46 | O=C(Cc1ccsc1)N1C[C@@H]2COC[C@]2(COc2cccnc2)C1 | 15.4
47 | O=C(NCc1cnn2cccnc12)c1cccc(CC2CCNCC2)c1 | 60
48 | CCc1ccc(C(=O)N2C[C@@H]3COC[C@@H](C(=O)NC)[C@@H]3C2)cc1 | 14

Row | SMILES | Percent Effect [%]
49 | COc1ccc(C(NCc2ccc(C#N)cc2)C2CC2)cc1 (configuration not stated) | 29.1
50 | CC(C)C1CCCN1C(=O)Nc1ccc(=O)n(C)c1 (configuration not stated) | 119
51 | O=C(Cc1ccco1)N1C[C@H]2CCC[C@@]2(COc2cccnc2)C1 | 24
52 | FC1(F)CCN(Cc2cccnc2)CC12CCN(c1ccccn1)C2 (configuration not stated) | 19.6
53 | Nc1ccnc(-c2cc(NC3CCNCC3)nc3[nH]ccc23)c1 | 41
54 | O=C(N1CCOCC1)[C@@]12CCO[C@@H]1CCN(C1CCCCC1)C2 | 20.5
55 | Cn1nc2c(cc1=O)CN(Cc1nc3ccccc3c(=O)[nH]1)CC2 | 24.7
56 | CNC(=O)[C@@H]1CC[C@@H]2[C@@H](CCN2Cc2cn(C)c3ccccc23)O1 | 13.2
57 | CNC(=O)CN1CCO[C@H]2CN(CC3CCOCC3)C[C@H]21 | 32
58 | CC(C)CN1C[C@@H]2C(=O)NC3(CCN(C(=O)c4cccnc4)CC3)[C@@H]2C1 | 23.3
59 | CCn1ncnc1C1CC(=O)NCc2nc(N3CCOCC3)sc21 (configuration not stated) | 25.3
60 | Cc1nc(CN2CCc3nc(N4CCCC4)nc(NC(C)C)c3C2)cs1 | 92.3
61 | O=C(C1=CCCC1)N1C[C@H]2CCC[C@@]2(COCc2ccncc2)C1 | 25.7
62 | Cc1cc(C)n(CC(=O)N2CCCCC2CCN(C)C)c(=O)n1 (configuration not stated) | 16
63 | COc1cc(C#N)ccc1OC12CCCN(CC1)C2 (configuration not stated) | 23.1
64 | NC(=O)c1ccc(N2CCCCC2)c(NC(=O)c2ccc(F)cc2Cl)c1 | 65.6
65 | COc1cc(N2CC[C@@H]3O[C@@H](c4ccncn4)C[C@H]3C2)ncn1 | 14.5
66 | CC1=N[C@@]2(CC[C@@H]3CN(C(=O)NC(C)C)C[C@@H]32)C(=O)N1CC1CC1 | 11.1
67 | Cc1nnsc1CNC(=O)Nc1cccc(N2CCN(C)C2=O)c1 | 11.8
68 | O=C1N(Cc2ccccn2)C[C@H]2CN(S(=O)(=O)c3ccccc3)CCN12 | 24.3
69 | Cc1nnc(SC2CCN(c3sccc3C#N)C2=O)[nH]1 (configuration not stated) | 12.2
70 | O=C(NCCNc1ncccn1)c1ccc(Br)cc1 | 18.4
71 | O=C1[C@H]2CC[C@H](CN(C3CSCCSC3)C2)N1Cc1cscn1 | 11.4
72 | O=C1[C@H]2CN(Cc3ccccc3)C[C@H]2CN1CCN1CCCC1 | 17.3
